Molecules are shown by their SMILES. Values joined by “and” are separate entries in the source; they are usually repeats but may differ in a detail not shown here. Equal values may be shown once. Peptide text beside a SMILES is read from it. * marks the point of attachment. CH2Cl = ClC*

The nature of the first test: viability loss with induced miR-34 in A549 – imaging, A549 dox-inducible miR-34, nuclei and caspase counts, primary screen (AID 1347080). Also: test concentration not given here. The conditions noted are these: A549 miR-34 inducible, Hoechst nuclei count, 48 h; measured here: relative caspase fold change +Dox/-Dox.
Regarding `COC[C@H]1OC(=O)c2coc3c2[C@@]1(C)C1=C(C3=O)[C@@H]2CCC(=O)[C@@]2(C)C[C@H]1OC(C)=O`, the fold change worked out at 1.29. Turning to `COC(=O)[C@@]1(O)CC2OC1(C)n1c3ccccc3c3c4c(c5c6ccccc6n2c5c31)C(=O)NC4` (stereo not given in full), the fold change worked out at 1.29. As to `C/C1=C/C(=O)O[C@@H]2C[C@@H](CC[C@H](C)/C=C\CC1)O[C@@](O)([C@@H]1CSC(=O)N1)C2`, the fold change was 0.63. On to `CCOC(=O)CN1C(=O)CC(C[C@@H](O)C2C[C@@H](C)C[C@H](C)C2=O)CC1=O` (stereo not given in full), for which the fold change is 1.21.

Staying with this test, now noted: A549 miR-34 inducible, Hoechst nuclei count, 48 h; measured here: total cells with miR-34 induction; stronger effect = lower value.
On to `N#CC(C#N)=NNc1ccc(OC(F)(F)F)cc1`, for which the cell count stood at 1180. As to `CCCC(=O)N[C@H]1CCOC1=O`, the cell count was 6040.

Turning to `CCCCC/C=C\C/C=C\C/C=C\C/C=C\CCCC(=O)NC(CO)CO`, the cell count turned out to be 5640. The same measure, in the same setting: the result for `C=C(C)[C@@H]1CCC(C)=C[C@H]1c1c(C)cc(O)cc1O` reads 5200; that for `CCCCCC(=O)N[C@H]1CCOC1=O`, 5400; that for `C=C1[C@@H](C)[C@H]2[C@H](Cc3ccccc3)NC(=O)C23[C@H](OC(C)=O)/C=C/[C@](C)(O)C(=O)[C@@H](C)C/C=C/[C@H]3[C@@H]1O` (stereo not given in full), 990. Take `CCCCC/C=C\C/C=C\C/C=C\C/C=C\CCCC(=O)NCCCC(=O)O`: the cell count was determined as 5500.

`CC1OC(O[C@H]2C[C@@H](O)[C@]3(CO)[C@H]4[C@H](O)C[C@]5(C)[C@@H](C6=CC(=O)OC6)CC[C@]5(O)[C@@H]4CC[C@]3(O)C2)C(O)C(O)C1O` (stereo not given in full): the cell count turned out to be 286.

`N[C@H]1C[C@@H]1c1ccccc1` returned a cell count of 9050. The compound `CCCCC/C=C\C/C=C\C/C=C\C/C=C\CCCC(=O)Nc1cccc([N+](=O)[O-])c1` displayed a cell count of 5310. In turn, `CCCCCC(/C=C/C=O)OO` (stereo not given) displayed a cell count of 5780.

`CCCCC/C=C\C/C=C\C/C=C\C/C=C\CCCC(=O)OCCN` displayed a cell count of 5780. For the compound `Cc1cc(C(C#N)c2ccc(Cl)cc2)c(Cl)cc1NC(=O)c1cc(I)cc(I)c1O` (stereo not given), the cell count was 8250 and 7900 and 8930.

Turning to `C[C@H](N)C(=O)N[C@@H](C)C(=O)N[C@@H](Cc1ccccc1)C(=O)CCl` (H-Ala-Ala-Phe-CH2Cl), the cell count is 2970. The compound `CC[C@@]1(O)C(=O)OCc2c1cc1n(c2=O)-c2cc3ccccc3nc2C1` returned a cell count of 1320. As to `CC(C)(O)[C@H]1O[C@H]2CC[C@@]3(C)[C@@](O)(CC[C@H]4Cc5c([nH]c6ccccc56)[C@@]43C)C2=CC1=O`, the cell count came to 3780. Consider `CCNC(=O)[C@H]1O[C@@H](n2cnc3c(N)ncnc32)[C@@H](O)C1O` (stereo not given in full), for which the cell count was 6150. The compound `CO/C1=C\C(C)=C\[C@@H](C)[C@@H](O)[C@@H](C)C/C(C)=C/C=C/[C@H](OC)[C@@H]([C@@H](C)[C@@H](O)[C@H](C)[C@@]2(O)C[C@@H](O)[C@H](C)[C@@H](C(C)C)O2)OC1=O` showed a cell count of 2990.

As for `CCCCC/C=C\C/C=C\C/C=C\C/C=C\CCCC(=O)NCCOP(=O)(O)O`, the cell count was found to be 5850. As to `CCCCC/C=C\C/C=C\C/C=C\C/C=C\CCCC(=O)NC[C@@H](C)O`, the cell count was 5790. In turn, `CO[C@@H]1C[C@@H](C[C@H]2CC[C@H](C)[C@H]([C@@H](C)C(=O)O)O2)O[C@]2(O[C@](C)([C@H]3CC[C@@](C)([C@@H]4O[C@@H]([C@H]5O[C@@](O)(CO)[C@H](C)C[C@@H]5C)C[C@@H]4C)O3)C[C@H]2C)[C@@H]1C` yielded a cell count of 1790. Take `CCCCC/C=C\C/C=C\C/C=C\C/C=C\CCCC(=O)N[C@@H](C)CO`: the cell count was 6190. `COC(C/C=C/C=C/CC/C=C\CC(C)/C=C\C(=C/C(=O)O)CC(=O)O)/C(C)=C\C=C(/C)C(=O)O` (stereo not given): the cell count was 5720. On to `CNCCCCCCN(C)N(O)N=O`, for which the cell count turned out to be 6040.

With `CCCCCCCC/C=C\CCCCCCCC(=O)Nc1ccccc1`, the cell count was 6190. The compound `CCCCC/C=C\C/C=C\C/C=C\C/C=C\CCCC(=O)NOCCO` displayed a cell count of 5500.

In the case of `C=C1[C@@H](C)[C@H]2[C@H](Cc3ccccc3)NC(=O)[C@]23OC(=O)/C=C/[C@H](O)CCC[C@@H](C)C/C=C/[C@H]3[C@@H]1O`, the cell count is 1220.

In the case of `CCCCCCC(=O)O[C@H]1CC[C@H]2[C@@H]3C[C@H](O)C4=CC(=O)CC[C@]4(C)[C@H]3CC[C@]12C`, the cell count was 5330. In the case of `CCCCC/C=C\C/C=C\C/C=C\C/C=C\CCCC(=O)O[C@H](COC(=O)CCCCCCCCCCCCCCCCC)COP(=O)([O-])OCC[N+](C)(C)C`, the cell count was 5220. On the same count and under the same terms, next, `C[C@@]1(CO)[C@H](O)CC[C@@]2(C)[C@H]1CC[C@H]1C[C@@H]3C[C@@]12CC[C@]3(O)CO`: 2420; `COC[C@H]([C@@H](O)[C@@H](O)C(=O)NCC[C@@H](C)c1nc(/C=C/C[C@H]2OC3(C[C@H](O)[C@H]2C)OC([C@@H](C[C@@H](O)[C@@H](C)[C@@H](O)[C@@H](C)/C=C(C)/C(C)=C/C=C/C(C)=C\C#N)OC)[C@@H](OP(=O)(O)O)C3(C)C)co1)N(C)C` (stereo not given in full): 250.

These data come from PubChem BioAssay.
